From ChEMBL document CHEMBL3988442, “University of Dundee, Small-Polar-MMV Screening Library” (2021)
Values joined by “and” are separate entries in the source; they are usually repeats but may differ in a detail not shown here. Equal values may be shown once. The whole screen tested about 38,000 compounds, of which about 1,200 (3.2%) showed an effect of 50% or more. The median lay at about -58%. Only a selection was taken, and strong results are over-represented in it overall.

Tested on: Plasmodium falciparum
Experiment: Calibr Malaria Delayed Death Assay SOP
Assay type: functional, organism-based
Set-up: scale not given: in the data most compounds retested in dose-response had high values
Settings: concentration 4.99e-06 (unit not given; other assays of the set use mol/L)

| Structure (SMILES) | Percent Effect | Percent Effect (4.99 µM) |
| --- | --- | --- |
| CCc1[nH]c2c(CNc3nc(C)cc(NC)n3)cc(C)cc2c1C | 88.9% | – |
| NC(=O)CCNC(=O)C1(N2CCCCC2)Cc2ccccc2C1 | -32.27% | – |
| COc1c(C)cnc(CN2CCn3c(nnc3C(C)C)C2)c1C | -75.36% | – |
| CCN1CCN(c2ccc(F)cc2C(C)NCc2nc(C)no2)CC1 (centres undefined) | 4.183% | – |
| COC(=O)c1cccn1C1CCN(C(=O)c2ccc(C)cc2O)CC1 | -37.36% | – |
| Cc1ccc(C(O)CNC(=O)NCc2c(C)cc(C)[nH]c2=O)cc1 (centres undefined) | -76.06% | – |
| Cc1cccc(C(=O)N2CC[C@@H]3CN(c4ncccn4)CCO[C@@H]3C2)c1 | 3.612% | – |
| COCc1cc(CNCc2c(C)n(CC(C)C)c3ccccc23)n[nH]1 | -32.81% | – |
| CC(C)NC(=O)N1CC[C@@H](N(C)C)[C@@H]1Cc1ccccc1.O=C(O)C(F)(F)F | 14.09% | – |
| Cc1csc(C2(NC(=O)CCNC(=O)C(C)(C)C)CCCC2)n1 | -41.74% | – |
| O=C(CCNCc1cccc2c1OCCCO2)NC1CCCC1 | 12.04% | – |
| CSCC(=O)N(C)Cc1ccccc1 | -13.25% | – |
| Cc1ccc(C)c(S(=O)(=O)N2CCN(C)C3(CCC(=O)N(C)CC3)C2)c1 (centres undefined) | -116.8% | – |
| CCN1CCN(Cc2c(C3CCCC3)[nH]c3ncccc23)CC1 | -34.79% | – |
| CN(Cc1ccco1)[C@@H]1CN(Cc2ccc(F)cc2)[C@@H]2CCCO[C@H]12.O=C(O)C(F)(F)F.O=C(O)C(F)(F)F | 54.29% | – |
| O=C(O)C(F)(F)F.OCCN1CCC2(CCc3cc(-c4ccoc4)ccc32)CC1 | 60% | – |
| CN1C(=O)C[C@H]2[C@H]1CCN2Cc1cccc(C#N)c1.O=C(O)C(F)(F)F | -78.57% | – |
| Cc1ccc(C2(CN(C)Cc3c(C)nn(C)c3C)CCNCC2)nc1 | 16.34% | – |
| CC(C)[C@@H]1CN(C(=O)C2(c3ccccc3)CCN(C)CC2)C[C@H]1N(C)C | 83.06% | – |
| CCCNC(=O)CCNC(=O)c1sc2ccc(F)cc2c1C | -59.54% | – |
| CNc1cc(C)nc(-c2cc(NC3CCNCC3)nc3[nH]ccc23)n1 | -52.32% | – |
| CN(CCc1ccncc1)Cc1nccn1Cc1ccccc1 | 39.55% | – |

| Structure (SMILES) | Percent Effect | Percent Effect (4.99 µM) |
| --- | --- | --- |
| CCN1CCC2(CC1)CC(NCc1ccncc1)c1ccccc1O2.O=C(O)C(F)(F)F.O=C(O)C(F)(F)F.O=C(O)C(F)(F)F (centres undefined) | 77.69% | – |
| CCN(CC1CN(Cc2nc(C3CC3)no2)CCO1)c1cccnn1 (centres undefined) | 72.53% | – |
| COc1cccc(OC)c1CN1CC(=O)N(c2ccc(C)cc2)CC1C (centres undefined) | 75.45% | – |
| Cc1cc(N2CCCN(c3ccnc(C)c3)CC2)ccn1 | -92.15% | – |
| CNc1oc(-c2cc(S(=O)(=O)N3CCCC3)c(C)o2)nc1C#N | -60.45% | – |
| Cc1ccc(CNC(=O)c2cc(C)n(C)n2)o1 | -43.25% | – |
| O=C(NC1CCN(CC2CC2)C1)c1ccc(N2CCC(O)CC2)cc1 (centres undefined) | -9.255% | – |
| COCC(=O)N1CCC2(COCc3c(C)nc(N(C)C)nc32)C1 (centres undefined) | -113.3% | – |
| NC(=O)NCC1CCCCN1C(=O)c1cc(F)cc(F)c1 (centres undefined) | -156.9% | – |
| O=C(Nc1cn[nH]c1)N1CCCCCC1c1ccncc1 (centres undefined) | -103.8% | – |
| Cc1noc(C(C)NC(=O)[C@@H](C)NC(=O)OC(C)(C)C)n1 (some centres undefined) | -163.7% | – |
| FC(F)(F)C1CCCn2c(CNCc3ccco3)nnc21 (centres undefined) | -67.88% | – |
| O=S(=O)(NCC1CCN(CCN2CCOCC2)C1)c1ccccc1F (centres undefined) | -18.99% | – |
| CCn1ccnc1CN1CCCC1c1c(C)nn(C)c1OC (centres undefined) | -32.78% | – |
| CNC(=O)c1cn2cc(-c3cccc(Cl)c3)n(CC=C(C)C)c(=O)c2n1 | 56.44% | – |
| COc1cccc(C(=O)N2CCCC2c2ncc3c(n2)CCN(C)C3)c1 (centres undefined) | -46.26% | – |
| Cc1nccc(NCc2cncc3c2CCN(S(C)(=O)=O)C3)n1.Cl | -112.1% | – |
| Cc1noc(C)c1CN1CCC2(CCN(Cc3cccc(F)c3)CC2)C1.O=C(O)C(F)(F)F.O=C(O)C(F)(F)F | 66.34% | – |
| CCN1CCN(c2ccc(F)cc2C(C)NCc2ccccn2)CC1 (centres undefined) | 85.11% | – |
| CN1CCC/C1=N\S(=O)(=O)c1ccc(NC(=O)c2ccsc2)cc1 | -6.415% | – |
| O=C(c1cccnc1)N1CC(S(=O)(=O)c2ccc(Cl)cc2)C1 | -41.36% | – |
| CS(=O)(=O)N1CCOCC2(CCN(Cc3ccoc3)CC2)C1.O=C(O)C(F)(F)F | -77.45% | – |

| Structure (SMILES) | Percent Effect | Percent Effect (4.99 µM) |
| --- | --- | --- |
| Cc1nc(C2CCNCC2)cc(N(C)Cc2cc3cc(F)ccc3[nH]2)n1 | 75.18% | – |
| COc1ccc(CNc2c(N3CCN(C)CC3)c(=O)c2=O)cc1 | -162.8% | – |
| CN(Cc1ccccc1)C(=O)CCNS(=O)(=O)c1cccnc1 | -47.09% | – |
| O=C(NCc1ccon1)N1CCC(n2ccc(C(F)(F)F)n2)CC1 | -25.88% | – |
| O=C(NCc1ccco1)[C@H]1CC[C@@H]2[C@@H](CCN2c2ncccn2)O1.O=C(O)C(F)(F)F | -5.9% | – |
| Cc1cc(C)n(C2CN(CC(O)Cn3cccn3)C2)n1 (centres undefined) | -132.3% | – |
| O=C(COc1coc(CN2CCCC2)cc1=O)Nc1cc(Cl)ccc1Cl | 79.74% | – |
| Cc1ccc(CN2Cc3nccn3CC(Cn3cncn3)C2)s1.O=C(O)C(F)(F)F (centres undefined) | -180.8% | – |
| Cc1nccn1CCCC(=O)N1CCC2(CCC(=O)N(C(C)C)C2)CC1 | -32.26% | – |
| CN(C)S(=O)(=O)N1CCCC(c2cccc(Cc3ccccc3F)n2)C1 (centres undefined) | -73.25% | – |
| O=C1CCNc2ccc(F)cc2CN1Cc1ccccc1 | -35.83% | – |
| CS(=O)(=O)NCc1cnc2n1CCN(Cc1ccco1)CC2.O=C(O)C(F)(F)F | -61.12% | – |
| c1ccc(CCCn2ccnc2-c2cn(C3CCNCC3)nn2)nc1 | – | -23.72% and -17.15% |
| Cc1n[nH]cc1CNC1CCN(c2ccc(F)cc2)CC1.Cl | -38.43% | – |
| CSCCC(=O)N1CCCC1c1nnc2n1CCCCC2 (centres undefined) | -119.3% | – |
| Cn1cc(CN2CCCC3(COCCN(c4cccnc4)C3)C2)cn1.O=C(O)C(F)(F)F.O=C(O)C(F)(F)F (centres undefined) | -73.12% | – |
| Cc1noc(CN(C)CC2CCN(CCO)CC2)n1 | -70.26% | – |
| COCC1c2c(cnn2C)CCN1Cc1ccco1.O=C(O)C(F)(F)F.O=C(O)C(F)(F)F (centres undefined) | -7.218% | – |
| CCCn1ncc(CN2CCCCC2CCCOC)c1C (centres undefined) | -4.874% | – |
| CCC[C@H]1CN(C(=O)c2ccc3[nH]c(CO)nc3c2)C[C@@H]1N | -26.19% | – |
